We go through 27 compounds from PubChem BioAssay AID588726 (The Scripps Research Institute Molecular Screening Center, 2011).

SMILES strings stand for the structures. The whole screen tested about 360,000 compounds, of which about 8,200 (2.3%) were called active. The entries come from a sample that favours actives as a whole. Values without a mark were called inactive. Cut-off read from the data, not from the text of the source: active = inhibition above about 27%; inactive = the rest.

Chain of Fructose-bisphosphate aldolase (Mycobacterium tuberculosis (strain ATCC 25618 / H37Rv)) (P9WQA3 whole entry, looked up): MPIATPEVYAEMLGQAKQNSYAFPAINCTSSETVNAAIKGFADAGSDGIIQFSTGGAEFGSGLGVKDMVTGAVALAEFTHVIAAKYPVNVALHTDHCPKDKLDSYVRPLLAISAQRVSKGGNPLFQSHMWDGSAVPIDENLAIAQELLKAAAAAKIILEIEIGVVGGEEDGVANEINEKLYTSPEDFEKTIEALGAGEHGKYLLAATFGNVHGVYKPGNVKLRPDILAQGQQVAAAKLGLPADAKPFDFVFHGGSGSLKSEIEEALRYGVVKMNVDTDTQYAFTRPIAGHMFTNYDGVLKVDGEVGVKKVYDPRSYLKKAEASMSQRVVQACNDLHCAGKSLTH

The test addresses Fructose-bisphosphate aldolase (Mycobacterium tuberculosis (strain ATCC 25618 / H37Rv)) (UniProt P9WQA3). The test is described as follows: Mtb FBA enzyme inhibitors, primary screen, biochemical, fluorescence, strain H37Rv (AID 588726).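 Note: 0% = vehicle and 100% = reference inhibitor.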 As to conditions: purified M. tuberculosis FBA, fluorescence read-out, at 1 µM, stronger effect = higher value.
For the compound `CCOC(=O)c1ccc(CS(=O)c2ccc(Cl)cc2)o1` (configuration not stated), the inhibition was -0.81%. Next, `CCC(=O)Nc1ccc2nn(-c3ccc(F)cc3)nc2c1`: 102% (active); `O=C(N/N=C/c1cccc([N+](=O)[O-])c1)C1CC(=O)N(c2ccc(Br)cc2)C1` (configuration not stated): 2.78%. With `O=C(NNC(=O)c1cc(-c2ccccc2Cl)nc2ccccc12)c1csc(N2CCOCC2)n1`, the inhibition was 1.04%. Next, `O=C(COc1ccc(Cl)cc1Cl)NCCCNC(=O)c1cnccn1`: 4.96%. Consider `Nc1ccccc1-c1nc2ccncc2[nH]1`, for which the inhibition was 83.7% (active). The result for `Cc1ccccc1NC(=O)c1ccc(COc2ccc3c(C)cc(=O)oc3c2)cc1` reads 11.9%; that for `Cc1cc(C(C)(C)C)cc(S(=O)(=O)Nc2ccc(C(=O)O)cc2)c1C`, -1.68%; that for `CC1(C(=O)NCc2cccc3ccccc23)CCN1Cc1ccc(-c2ccccc2)o1` (configuration not stated), 2.7%. Take `COCC1CCCN(Cc2cn[nH]c2-c2cc3ccccc3o2)C1` (configuration not stated): the inhibition is 0.03%. Next, `COc1cccc2sc3cc(NCC[C@@H]4CCCN4C)ccc3c(=O)c12`: 40.4% (active); `COC(=O)c1cc2n(n1)CCCNC2=O`: 3.15%. `COc1cccc(NC(=O)C2(C)CCN2Cc2ccccc2Cl)c1` (configuration not stated): the inhibition is 3.88%. The result for `O=[N+]([O-])c1cccc(Nc2c3ccccc3nc3ccccc23)c1` reads 122% (active); that for `CCOC(=O)c1cc(C)nc(S(C)(=O)=O)c1C#N`, 3.95%.

With `Cn1c(=O)n(C)c(=O)n(CC(=O)N2CCCCC2)c1=O`, the inhibition was -2.14%. In the case of `CCOC(=O)COc1ccc(Cl)cc1C1NC(=O)NC(C)=C1C(C)=O` (configuration not stated), the inhibition is 0.97%. For the compound `O=C(NCC(=O)N1CCN(c2ccccc2O)CC1)c1ccc2ccccc2c1`, the inhibition is 1.15%. Next, `Cc1cc(C)c(S(=O)(=O)c2ccccc2)c(OC(=O)c2c(F)cccc2Cl)n1`: 2.73%. Consider `COc1cccc(N(C(=O)c2ccn[nH]2)C2(C(=O)Nc3c(C)cccc3C)CCCCC2)c1`, for which the inhibition is -2.93%.

As to `OCC[C@H]1C[C@H](O)[C@@H](O)[C@]2(CCc3ccccc3O2)O1`, the inhibition is -1.81%. `CCCCN(C)CCCNC(=O)c1cc(-c2cccs2)nc2ccccc12`: the inhibition was 140% (active). On to `CC(Oc1cccc(Cl)c1)C(=O)NC1CC(C)(C)NC(C)(C)C1` (configuration not stated), for which the inhibition is 0.76%.

Turning to `NC(=O)C1CCN(C(=O)COc2ccc3c4c(c(=O)oc3c2)CCC4)CC1`, the inhibition was 30.9% (active). Take `COc1ccc(C(=O)N2CCCN(C)CC2)c(OC)c1`: the inhibition is 1.38%. Next, `CCN(CC)c1ccc([N+](=O)[O-])cc1C(=O)O`: -17.9%; `Cc1c(CCC(=O)O)c(=O)oc2c(C)c(OCc3ccccc3Cl)ccc12`: 5.47%.

Broadly, the inhibition is the drop in the measured response relative to a control, in per cent.
